Experimental findings from PubChem BioAssay (Tox21) are described below.

Results filed as inconclusive are left out. Where a call stands in place of a potency, no number is given. The source made the active and inactive calls. Calls follow the shape of the dose curve; as a rule, active = well fitted cell-killing curve with a large enough effect in the repeat runs; inconclusive = weak or mixed curves, or effect the other way; inactive = flat fitted curve, though single readings scatter.
Potency is read from the fitted curve at half-maximal effect.

The nature of the experiment: cAMP Responsive Elements (CRE) small molecule antagonists, cell-based qHTS assay: qHTS cell viability counter screen (AID 2060913). Also: nearly all actives have a fitted effect of over 40% in size. To be noted: CRE-bla HEK293T viability, CellTiter-Glo luminescence, 5 h; series mostly up to 92.4 µM. The method, boiled down: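 Steps: cells plated and held 18 hrs at 37 C/5% CO2; compounds and NKH477 (0.25 uM final) added; 3 hrs incubation; reporter substrate read; CellTiter-Glo added to measure cytotoxicity by luminescence.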
Background: qHTS replaces the single test concentration by a dilution series.
Regarding `CCCCCOc1ccc(C2SC(=O)NC2=O)cc1OCC` (stereo not given), the Potency result is “inactive”.
With `C=CCOCC(CC)(CO)COCC=C` the entry was “inactive”; with `Cc1ccco1`, “inactive”.
Regarding `CC(C)=CCC[C@H](C)CC=O`, the Potency entry was “inactive”.
Take `NNc1nc(-c2ccc([N+](=O)[O-])cc2)cs1`: the Potency result was “inactive”.
The result for `COC(=O)C1=C(C)NC(COC(N)=O)=C(C(=O)OC(C)C)C1c1cccc(Cl)c1Cl` (stereo not given) reads “inactive”; that for `O=C(O)c1ccncc1`, “inactive”; that for `CC(=O)CCC=C(C)C`, “inactive”.
With `C=CCn1c(=O)n([C@@H]2O[C@H](CO)[C@@H](O)[C@H]2O)c2nc(N)[nH]c(=O)c21` the entry was “inactive”; with `Cc1ccc(O)c(-n2nc3ccccc3n2)c1`, “inactive”.
The result for `O=C(N[C@H](CO)[C@H](O)c1ccc([N+](=O)[O-])cc1)C(Cl)Cl` reads “inactive”; that for `CCC(=O)C(=O)CC`, “inactive”.
As to `CNc1c2c(nn1C)CCCC2`, the Potency result is “inactive”.
With `c1ccc2cnncc2c1` the entry was “inactive”; with `Oc1ccc(N=Nc2ccccc2)cc1`, “inactive”.
On to `CC(CC1c2ccccc2CCc2ccccc21)CN(C)C` (stereo not given), for which the Potency result was “inactive”.
With `CC(C)=CCCC(C)CCOC=O` (stereo not given) the entry was “inactive”.
With `CC(=O)Oc1ccc(C)cc1` the entry was “inactive”; with `CCCCOC(O)CC` (stereo not given), “inactive”.
With `C=C(CC)C(=O)c1ccc(OCC(=O)O)c(Cl)c1Cl` the entry was “inactive”; with `Clc1cc(Cl)nc(Cl)n1`, “inactive”; with `O=C(O)c1cc(Cl)cc(Cl)c1O`, “inactive”.
As to `O=C(Nc1ccc(S(=O)(=O)N2CCOCC2)cc1)c1cc(Cl)ccc1NS(=O)(=O)c1ccc(Cl)s1`, the Potency entry was “inactive”.
With `CC(C)=CCCC(C)CC(=O)O` (stereo not given) the entry was “inactive”; with `CCCCCCCCCc1ccc(OCCOCCO)cc1`, 22.8 µM (active); with `CCCCN1C(=O)c2ccccc2C1=O`, “inactive”.
With `C[C@H]1C[C@H]2[C@@H]3CCC4=CC(=O)C=C[C@]4(C)[C@@]3(F)[C@@H](O)C[C@]2(C)[C@@]1(O)C(=O)CO`, the Potency result was “inactive”.
The result for `CCc1cc(C(C)(C)C)c(O)c(C(C)(C)C)c1` reads “inactive”.
With `CCCCCCCCCCCCN(CCCCCCCCCCCC)CCCCCCCCCCCC` the entry was “inactive”; with `c1ccc([C@H]2CN3CCSC3=N2)cc1`, “inactive”; with `CCCCOC(=O)CC`, “inactive”.
The result for `CCCCOC(=O)C(=O)OCCCC` reads “inactive”; that for `O=C(O)c1cc(=O)c2ccccc2o1`, “inactive”.
Turning to `OCc1ccccn1`, the Potency entry was “inactive”.
On to `CN(C)CCCOc1nn(Cc2ccccc2)c2ccccc12`, for which the Potency entry is “inactive”.
With `C[Si](C)O[Si](C)(C)O[Si](C)(C)O[Si](C)C` the entry was “inactive”; with `CC(C)CC(C)(N)C#N` (stereo not given), “inactive”.
With `CC(C#N)(CCC(=O)O)N=NC(C)(C#N)CCC(=O)O` (stereo not given) the entry was “inactive”; with `[Cu+]`, “inactive”.
With `CCCCC(CC)(CO)CO` the entry was “inactive”.
